Results reported in PubChem BioAssay (NCI).
This is part of a sample that, as a whole, favours compounds with a hit. Of some 83,000 tested, about 20% had one in any assay.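 Note: values are percent growth. 100 is the growth of untreated cells, values between 100 and 0 indicate rising inhibition; between -100 and 0 indicates cell death.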 Values without a mark were called inactive. Active and inactive are the calls of the source.

Test system: MOLT-4 leukemia
Experiment: NCI-60 one-dose screen, 48 h (100 = growth as untreated, 0 = no growth, -100 = all killed)
Conditions: 10 µM unless noted
Method: Growth inhibition of the MOLT-4 human tumor cell line is measured as a screen for anti-cancer activity. Cells are grown in 96 well plates and exposed to the test compound for 48 hours. Compounds are tested at a single concentration, which is 10^-5 M for most compounds. The reported endpoint is percent growth (GI% or GIPRCNT), where numbers from 0 - 100% represent growth inhibition, and numbers from -100% - 0 represent cell death. For example, a value of 40 represents 60% growth inhibition. A value of 0 means no net growth occurred over the course of the experiment. A value of -40 indicates 40% of cells at the beginning of the experiment died by the end of the experiment. A value of -100 means all cells are dead at the end of the experiment.
NCI-60 Human Tumor Cell Lines Screen was performed using the standard one-dose NCI protocol, which is described in more detail at https://dtp.cancer.gov/discovery_development/nci-60/default.htm.
Compounds with GIPRCNT values below 10 were considered active. Activity score was based on GIPRCNT using the following formula: […]
Score is 0 for GIPRCNT values of 100 or above, 50 for GIPRCNT values of 0, and 100 for GIPRCNT values of -100.

Row | Compound | growth
1 | Cc1ccc(/C=C/C(=N/N=C(N)N)c2ccccc2)cc1 | 24%
2 | C=C(C)C1CCC2(C(=O)O)CCC3(C)C(CCC4C5(C)CCC(O)C(C)(C)C5CCC43C)C12 (stereo not given) | 11.3%
3 | O=C(C(Br)C(Br)c1ccccc1)C(Br)C(Br)c1ccccc1 (stereo not given) | -43.4% (active)
4 | Fc1[nH]nc2ccc([C@@H]3Nc4ccc5[nH]ncc5c4[C@H]4C5CCC(C5)[C@@H]34)cc12 (stereo not given in full) | 21.2%
5 | O=C(O)C1[S][Sb]([CH](C(=O)O)[CH](C(=O)O)[Sb]2[S]C(C(=O)O)C(C(=O)O)[S]2)[S]C1C(=O)O (stereo not given) | 63.7%
6 | CCC(=O)NC(O)C(Cl)(Cl)C(C)Cl (stereo not given) | 108%
7 | O=C(Nc1ccc(Cl)c(C(F)(F)F)c1)c1ccc(Nc2ccc(Cl)nn2)cc1 | 43.7%
8 | CC(C)NC(=O)OCC#CCOC(=O)NC(C)C | 101%
9 | OC(c1cc2cc(Cl)ccc2c2cc(C(F)(F)F)ccc12)C1CCCCN1 (stereo not given) | -69.3% (active)
10 | C#CC[C@@H]1C[C@]2(C)[C@H]3CC=C4[C@H]5CC(C)(C)CC[C@]5(C(=O)NCCCCN)CC[C@@]4(C)[C@]3(C)CC[C@H]2C(C)(C)[C@H]1OC(C)=O | 12.2%
11 | CC(=O)N[C@@H](CCC(N)=O)C(=O)O | 95.3%
12 | O=S(=O)(NCC[C@@H]1C[C@H]1c1ccc2ccccc2c1)c1ccc(C(F)(F)F)cc1 | 84.3%
13 | CCOc1cccc(/C=N/NC(=O)c2ccc(Nc3ccnc(C(F)(F)F)c3)cc2)c1O | 31.2%
14 | COC1CC(N)C2OC(c3ccccc3)OCC2O1 (stereo not given) | 100%
15 | [O-]/[N+](=C\c1ccccc1)CC1(O)CCCCC1 | 106%
16 | Oc1ccc(Nc2ncnc3c2sc2ncccc23)cc1 | 12.2%
17 | C#CC[C@@H]1C[C@]2(C)[C@H]3CC[C@@H]4[C@H]5C(C(=C)C)CC[C@]5(C(=O)NCCCCN)CC[C@@]4(C)[C@]3(C)CC[C@H]2C(C)(C)[C@H]1OC(C)=O (stereo not given in full) | -21.3% (active)
18 | C[C@@H](C[C@H](CC1CC1)c1ccccc1)c1ccc2ccccc2c1 | 105%
19 | F | 23.5% [6.87 mM]
20 | CCCCOc1ncnc2nc[nH]c12 | 91.9%

Row | Compound | growth
21 | COc1ccc(C(=O)C(C#N)c2cc(OC)c(OC)c(OC)c2)cc1 (stereo not given) | 88%
22 | C=C1NC(=O)C(C(C)CC)NC(=O)C2CSCC(NC(=O)CCC(=O)O)C(=O)NC(Cc3ccccc3)C(=O)NC(C)C(=O)NC(CC(C)CC)C(=O)NC(C(=O)NC(Cc3ccccc3)C(=O)N3CCCC3C(=O)N2)C(C)OC(=O)C(CO)NC(=O)C(C(O)COC)N(C)C(=O)C(C(C)C)NC(=O)C(CC(C)CC)NC1=O (stereo not given) | 16.9% [6 µM]
23 | CCN(CC)CCCC(C)N/C(c1cccc(OC)c1)=c1\c(=O)[nH]n(-c2c3ccccc3nc3ccccc23)c(=O)\c1=C(/NC(C)CCCN(CC)CC)c1cccc(OC)c1 (stereo not given) | -22.7% (active)
24 | CCCCNCCC(O)c1cc2ccc(C(F)(F)F)cc2c2cc(C(F)(F)F)ccc12 (stereo not given) | -58.8% (active)
25 | Cc1nc2ccc(Nc3nc(Cl)nc(N4CCOCC4)n3)cc2n1Cc1ccccc1 | 25.8%
26 | COC(=O)/C=C/c1cc(OC(C)=O)c2c(c1)[C@@H](C(=O)OC)[C@H](c1ccc(OC(C)=O)c(OC(C)=O)c1)O2 | 14.9%
27 | O=C(O)c1cn(-c2ccccc2)nc1-c1ccc(O)cc1 | 104%
28 | O=C(c1ccc(C(F)(F)F)c(Cl)c1)N(Cc1ccc(Cl)cc1)c1ccc(-c2cc(C(F)(F)F)[nH]n2)c(O)c1 | 9.19% (active)
29 | CC[C@H](Nc1nc(N)nc(C2CC2)c1C#N)c1nc2cccc(NCc3ccc(C(=O)NO)cc3)c2c(=O)n1-c1ccccc1 | 2.13% (active)
30 | Cc1[nH]n(C(=O)c2ccncc2)c(=O)c1N=Nc1ccc(O)c(C(=O)O)c1 | 87.4%
31 | Nc1ccc(C(OC(=O)c2cc3ccccc3c(Cc3c(O)c(C(=O)OC(c4ccc(N)cc4)(c4ccc(N)cc4)c4ccc(N)cc4)cc4ccccc34)c2O)(c2ccc(N)cc2)c2ccc(N)cc2)cc1 | 21%
32 | COc1cc2c(cc1OCCCOc1cc3c(cc1OC)C(=O)N1CCC[C@H]1C=N3)C=CC(C)(C)O2 | 65%
33 | COc1ccc(-c2cnc3ccnn3c2-c2cc(OC)c(OC)c(OC)c2)cc1 | 46.7%
34 | COc1ccc2nc(C)cc(Nc3ccccc3O)c2c1 | 87.7%
35 | COC(=O)CNS(=O)(=O)c1ccc2c(c1)Cc1cc(S(=O)(=O)NCC(=O)OC)ccc1-2 | 99.8%
36 | O=C(NC1CC1)c1ccc(-c2nc3ccc4[nH]ncc4c3c3c2CCCC3)cc1 | 38.8%
37 | COc1cc(C)c2c(=O)c3c(oc2c1)C(=O)c1c(O)c(OC)cc(O)c1C3=O | 16.3%
38 | Cc1cc(C)c2c(n1)sc1c(Nc3ccc(O)cc3)ncnc12 | 14.3%
39 | NC(=O)Nc1ccc2ncnc(Nc3cccc(O)c3)c2c1 | 98.8%
40 | CCOc1ccc([C@@H]2[C@@H](Oc3ccccc3)C(=O)N2c2cc(OC)c(OC)c(OC)c2)cc1 | 5.59% (active)
